# Laboratory results taken from ChEMBL document CHEMBL4513216, “Probing the Open Global Health Chemical Diversity Library for Multistage-Active Starting Points for Next-Generation Antimalarials” (ACS Infect Dis, 2020).
# The whole screen tested about 68,000 compounds, of which about 2,700 (4%) showed an effect of 50% or more. The list comes from a sample in which strong results are over-represented; it also holds similar structures and randomly drawn compounds.
# Test system: Plasmodium berghei
# Assay: Screen against P. berghei liver stage (PbLuc), transformed with Luciferase, at 2uM
# Assay type: functional, HepG2
# Details: tested at 2 uM
row,SMILES,INHIBITION
1,N#Cc1c(F)cccc1Nc1cnn(CC(N)=O)c1,-58.5%
2,OC1CN(Cc2ccccc2)CCN(c2ccncc2)C1 (stereo not drawn),1.42%
3,Cn1nccc1C(=O)N1CCN(C(=O)C2CC2)[C@@H]2CS(=O)(=O)C[C@@H]21,17.73%
4,COCC(c1cccc(C(F)(F)F)c1)N(C)C(=O)c1ccccn1 (stereo not drawn),-9.61%
5,CC(C)c1nnc(CN(C)C(c2ccccc2)c2ccc(F)cc2)o1 (stereo not drawn),-7.07%
6,Cc1c(C)c(C)c2[nH]c(-c3cn(C4CCNCC4)nn3)nc2c1C,52.66%
7,CN1CCN(CC2(O)CCCN(C(=O)Cc3cccc(O)c3)CC2)CC1 (stereo not drawn),12.6%
8,O=C(c1cc2c(s1)CCC2)N1CCCC1Cn1cccn1 (stereo not drawn),17.39%
9,CSc1nc2ccsc2c(=O)n1CC(=O)N1CCCCC1C (stereo not drawn),-24.07%
10,CS(=O)(=O)N1CCCn2nc(CNc3ncccn3)cc2C1,51.19%
11,Cc1nc(CN2CCN(C(=O)c3ccc(=O)n(C)c3)CC2)cs1,-3.4%
12,CCN(Cc1ccncc1)C1CCCN(Cc2ccc(F)cc2Cl)C1 (stereo not drawn),32.26%
13,COCc1nc(C2CC2)nn1-c1cccc(F)c1,-1.57%
14,O=C1CO[C@@H]2CN(C3CCOCC3)C[C@H]2N1Cc1cccc(F)c1,2.98%
15,O=C1NCCN1C1CCCN(Cc2coc(-c3ccc(F)cc3)n2)C1 (stereo not drawn),60.21%
16,COCCn1cnc2ccc(NC(=O)CCCn3cccn3)cc2c1=O,52.05%
17,CC(C)NC(=O)[C@@H]1C[C@H](N)CN1C(=O)c1cc2c([nH]c1=O)CCCC2,-34.26%
18,O=C(c1cccc2cccnc12)N1CCCC(n2ccnc2)C1 (stereo not drawn),54.2%
19,Cn1nc(C2CCCN(Cc3cccc(F)c3)C2)c2nccnc21 (stereo not drawn),-13.37%
20,Cc1nc(CN(C)C2CCN(CCn3cc(C#N)cn3)C2)no1 (stereo not drawn),-27.5%
21,COc1ccc(C(=O)N2CCC(Nc3cccnn3)CC2)c(OC)c1,-51.92%
22,CC(C)CN1CCCn2nc(CNC(=O)Cc3cccc(O)c3)cc2C1,49.95%
23,OC(CN1CCOCC1)c1ccc(Br)cc1 (stereo not drawn),36.23%

row,SMILES,INHIBITION
1,COc1ccccc1CC(=O)N1CCC(NCc2ccccn2)CC1,57.64%
2,O=C(NCCCc1ccc(F)cc1)c1ccc(N2CCOCC2)cc1,-26.8%
3,Cc1noc([C@]23COC[C@H]2CN(C(=O)Cc2ccsc2)C3)n1,15.36%
4,O=C(Cc1ccccc1F)N1C[C@@H]2COC[C@]2(COc2cccnc2)C1,-2.44%
5,Cc1cc(NC(=O)CNC2CCCN(c3cccnn3)C2)on1 (stereo not drawn),-3.06%
6,CC(C)COC1CCN(C(=O)c2ccc(C(F)(F)F)[nH]c2=O)CC1,-24.73%
7,CCCN1CCN(C(=O)c2scnc2C)CC1,-21.84%
8,Cc1n[nH]c(C)c1NC(=O)C1CCCN(C(=O)NCC(C)C)C1 (stereo not drawn),52.95%
9,CCC(CO)NC(=O)c1cc(COc2ccc(OC)cc2Cl)[nH]n1 (stereo not drawn),45.82%
10,CCCn1nnnc1CN(c1ccc(N2CCOCC2)cc1)C(C)C,36.28%
11,Cc1nnsc1CN(C)C(=O)CCn1cnc2ccccc21,-40.44%
12,CN(c1ccc(CNC(=O)c2c[nH]c(=O)c(Cl)c2)cc1)C1CCCCC1,-20.64%
13,COCCCNC1CCCN(c2ccc(C)nn2)C1 (stereo not drawn),-73.41%
14,COc1ccc(C)cc1CN(CC(N)=O)C(C)C,11.51%
15,CC(=O)N1CCN(c2cc(-n3cccc3)ncn2)CC1,35.36%
16,O=C(Nc1ccc2ncccc2c1)C1CC(=O)N(Cc2ccccn2)C1 (stereo not drawn),-6.89%
17,CN(C)Cc1nn(C)c2c1CN(S(=O)(=O)c1ccccc1F)C2,32.05%
18,CC1CCN(C(=O)[C@H]2CC[C@@H]3[C@@H](CCN3Cc3nccs3)O2)CC1,53.46%
19,CCc1nccn1CC(=O)N1C[C@@H]2CC[C@H]1CN(c1ncccn1)C2,-54.76%
20,COc1ccccc1CCNC(=O)CNC1CCc2nc(C)nn2C1 (stereo not drawn),35.56%
21,COCCN(Cc1cccc(O)c1)Cc1ccccc1F,35.48%
22,CCc1nnsc1C(=O)N(C)Cc1nnc2n1CCC2,-8.74%
23,CC1=Nc2c(c(=O)[nH]n2C(C)C)C(c2ccc3c(c2)OCCO3)S1 (stereo not drawn),-19.21%

row,SMILES,INHIBITION
1,Cc1cc(CN2C[C@@H]3CN(C(=O)c4cccn4C)CCO[C@@H]3C2)no1,9.45%
2,COCCN(Cc1cccc(OCCO)c1)Cc1ccccc1F,58.42%
3,COC1CCN(C(=O)Cn2ncc(N3CCCCC3)cc2=O)C1 (stereo not drawn),11.69%
4,CCN(CCO)C[C@@H]1CN(c2nc(C)cc(C)n2)C[C@@H]1CO,5.88%
5,CS(=O)(=O)CCOCCNc1ccc2ccc(F)cc2n1,35.63%
6,O=C(c1cccnc1)N1CCOC(Cc2ccccc2Cl)C1 (stereo not drawn),-41.48%
7,CC(C)(C)C(NC(=O)CCS(C)(=O)=O)c1ccc(F)cc1F (stereo not drawn),41.84%
8,Cc1ccc(CN(C)C(C(=O)O)c2ccc3c(c2)OCO3)o1 (stereo not drawn),-39.01%
9,CN(C)S(=O)(=O)N1CCO[C@H]2[C@H](Oc3cccnc3)CC[C@@H]21,-16.75%
10,CCCNC(c1cccnc1)c1ccc(F)cc1F (stereo not drawn),-3.32%
11,CN(CCCNC(=O)NCc1ccncc1)CC(F)(F)F,21.71%
12,Cn1cc(N2CC3(CCN(Cc4cccnc4)CC3)OCC2=O)cn1,54.44%
13,Cc1noc(C)c1CNCC1COCc2c(-c3ccsc3)nnn2C1 (stereo not drawn),7.68%
14,CC(NCc1cccc(COC2CCCC2)c1)c1cnn(C)c1 (stereo not drawn),12.83%
15,CC(C)c1nnc2n1CCN(C(=O)c1ccc3c(c1)COC3)C2,57.75%
16,COc1cc(C2(C(=O)NCCn3ccnc3)CCCC2)ccc1C,-64.32%
17,Cc1cc(N(C)C)nc(N2CCn3c(C)nnc3C2)n1,29.13%
18,CC(C)(CNC(=O)Nc1nccs1)N1CCOCC1,64.2%
19,CCOc1ccc(C(F)(F)F)cc1NC(=O)N1CCC(C(N)=O)CC1,-3.17%
20,O=C(Cc1c(F)cccc1F)N1CCN(CC(=O)N2CCCC2)CC1,57.95%
21,Cc1ccc(NS(=O)(=O)c2c[nH]c3ncccc23)nc1,-27.36%
22,CN(Cc1ccco1)Cc1cnc2n1CCN(c1ncccn1)CC2,-6.14%
